The full list was thinned out, with hits kept by preference.
TDP1 cell CPT – qHTS for Inhibitors of human tyrosyl-DNA phosphodiesterase 1 (TDP1): qHTS in cells in presence of CPT. 420,000 tested, 12% active. chicken DT40 Tdp1-/-;hTDP1 cells + 20 nM CPT, ATP luminescence, 48 h. Potency, µM (titrated, usually from 46.2 µM), usual class: inhibitors; also: nearly all actives have a fitted effect of over 55% in size
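Chicken DT40 Tdp1-/- cells stably complemented with human TDP1 were seeded at 400 cells/well in medium containing 20 nM camptothecin, exposed to pin-transferred compounds, and grown at 37 °C for at least 48 hr. Viability was read as ATP luminescence.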
DT40 TDP1 no CPT – qHTS for Inhibitors of human tyrosyl-DNA phosphodiesterase 1 (TDP1): qHTS in cells in absence of CPT | DT40 Tdp1-/- hTDP1 cells, no CPT, ATP luminescence, 48 h | Potency, µM (series often up to 46.2 µM), actives largely listed as inhibitors | 420,000 tested, 15% active | AID 686978, 2013; also: nearly all actives have a fitted effect of over 55% in size
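No-CPT arm: Tdp1-/-;hTDP1 DT40 cells (400/well) plus compounds, incubated ≥48 hr at 37 °C. Readout CellTiter-Glo luminescence.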
IL1B secr inh – qHTS for Inhibitors of Inflammasome Signaling: IL-1-beta AlphaLISA Primary Screen | THP-1 LPS/ATP IL-1B secretion, AlphaLISA, 16 h; hits give low values | AID 743279, 2014 | 360,000 tested, 4.7% active | activity change, % at 57.5 µM; in the data active = activity change below about -50%; inconclusive = mostly about -30% to -49%
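THP-1 cells pretreated 1 hr with compounds (up to 57.5 uM final), then stimulated with LPS (250 ng/mL final) plus ATP (1.25 mM final); secreted IL-1B measured by AlphaLISA after 16 hr, decreased signal indicating inhibition.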
12-LOX inh – Primary qHTS assay for inhibitors of human arachidonate 12S-lipoxygenase (ALOX12): Round 2. purified 12hLO, xylenol orange hydroperoxide absorbance. Potency, µM (series often up to 108 µM), actives largely listed as inhibitors. 580,000 tested, 1.1% active. AID 1671190, 2021
Target sequence (P18054 whole entry, looked up): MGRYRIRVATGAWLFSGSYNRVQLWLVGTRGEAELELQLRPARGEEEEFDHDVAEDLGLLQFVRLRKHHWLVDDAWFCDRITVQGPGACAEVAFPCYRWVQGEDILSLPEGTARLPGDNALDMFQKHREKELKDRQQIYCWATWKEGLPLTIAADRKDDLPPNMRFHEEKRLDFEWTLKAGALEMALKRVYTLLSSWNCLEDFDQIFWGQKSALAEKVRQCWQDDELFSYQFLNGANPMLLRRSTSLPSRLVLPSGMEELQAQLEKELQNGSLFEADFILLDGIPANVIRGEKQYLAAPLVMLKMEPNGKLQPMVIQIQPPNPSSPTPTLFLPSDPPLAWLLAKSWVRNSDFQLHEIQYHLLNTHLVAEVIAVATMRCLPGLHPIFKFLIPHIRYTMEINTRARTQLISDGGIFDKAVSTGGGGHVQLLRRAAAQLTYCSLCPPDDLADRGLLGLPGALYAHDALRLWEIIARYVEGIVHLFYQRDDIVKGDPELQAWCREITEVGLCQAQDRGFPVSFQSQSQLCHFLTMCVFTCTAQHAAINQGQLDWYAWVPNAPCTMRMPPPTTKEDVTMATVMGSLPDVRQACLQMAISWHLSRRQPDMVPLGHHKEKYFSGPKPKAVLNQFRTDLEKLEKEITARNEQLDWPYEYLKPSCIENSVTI
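Purified human 12hLO at 150 nM in 25 mM Hepes, 0.01% Triton X-100, pH 7.0, preincubated 15 min at room temperature with compound. Reaction started with 40 uM arachidonic acid, 30 min at room temperature. Hydroperoxide measured by Fe-xylenol orange, 573/405 nm absorbance ratio.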
HT1080 IDH1KD tx – qHTS for induction of synthetic lethality in tumor cells producing 2HG: qHTS for the HT-1080-IDH1KD cell line; HT-1080 IDH1 knockdown viability, ATP luminescence, 48 h; Potency, µM (top dose mostly 46.1 µM), most hits filed as cytotoxic; 360,000 tested, 2% active; AID 686971, 2013
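Viability of IDH1-knockdown HT-1080 fibrosarcoma cells was assessed by CellTiter-Glo after 48 h at 37 °C with titrated compound; concentration-effect curves were classified by fit quality and response size.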
HT1080-NT tox – qHTS for induction of synthetic lethality in tumor cells producing 2HG: qHTS for the HT-1080-NT fibrosarcoma cell line. HT-1080-NT fibrosarcoma viability, CellTiter-Glo ATP luminescence, 48 h. Potency, µM (doses to about 46.1 µM), hits mostly cytotoxic. 360,000 tested, 1.6% active. AID 686970, 2013;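 also: NT is the 2HG producing partner of a matched IDH1 knockdown line; nearly all actives have a fitted effect of over 55% in size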
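Compounds were tested in concentration-response format on HT-1080-NT cells for 48 hours at 37 degrees C. Cell viability came from CellTiter-Glo luminescence; curves were classified by r2, response magnitude and activity.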
Numbers stand for hits; n = inactive; u = inconclusive; x = no result shown; [ ] = dose if it differs, or a comment. Unless noted, calls follow the shape of the dose curve; as a rule, active = well fitted curve in the direction sought with a large enough effect; inconclusive = small, poorly fitted or top-dose-only effect, or another doubt; inactive = no such curve, though single readings can be large; an effect the other way counts as inactive or inconclusive.

SMILES | TDP1 cell CPT | DT40 TDP1 no CPT | IL1B secr inh | 12-LOX inh | HT1080 IDH1KD tx | HT1080-NT tox
CCN(c1ccccc1)S(=O)(=O)c1cccc(C(=O)NC2CC2)c1 | x | x | x | n | x | x
O=C1CN(C(=O)CSc2nc3ccccc3c(=O)n2Cc2ccc(F)cc2)c2ccccc2N1 | n | u | -71 | n | n | n
COCCN1C(=O)CS(=O)(=O)C12CCN(C(=O)c1ccc(C)cc1C)CC2 | x | x | x | n | x | x
Cc1cccc(NCc2ccc(O)c3ncccc23)c1C | u | 14.6µM | n | 5.62µM | u | n
CN(Cc1ccccc1)c1nc2c(c(=O)[nH]c(=O)n2C)n1CCCc1ccccc1 | 29.1µM | 35.5µM | -53.9 | u | n | u
COc1ccc(-n2c(=O)/c(=C\c3cccs3)s/c2=C(/C#N)C(=O)N2CCN(C)CC2)cc1 | n | 23µM | n | u | u | u
COc1cc(OC)cc(-c2nnc(NC(=O)Cc3ccc(F)cc3)o2)c1 | 1.5µM | 2.6µM | n | n | n | n
CCn1cc(C(=O)O)c(=O)c2cnc(N3CCN(C(=S)NC(=O)c4ccccc4)CC3)nc21 | n | n | u | n | n | u
C=CCc1cc(/C=C/c2nc(O)c([N+](=O)[O-])c(=O)[nH]2)cc(OC)c1O | n | n | n | 39.8µM | n | n
CCCn1nc(C(=O)OCCOc2ccc(C)cc2)c2ccccc2c1=O | x | x | x | n | x | x
Nc1ccc(Cn2ccc3c4c(N)nc(N)nc4ccc32)cc1 | u | 0.13µM | -99.2 | u | 0.0326µM | 0.517µM
Cc1nsc2nc3c(F)c(F)c(F)c(F)c3cc12 | u | u | -96.7 | n | u | n
CCOC(=O)C1=CN(CC(=O)Nc2ccc(C(C)=O)cc2)S(=O)(=O)N=C1C | x | x | x | n | x | x
Cc1cccc(NS(=O)(=O)c2ccc3c(c2)CCCN3C(=O)C2CCC2)c1C | 21µM | u | x | n | x | x
COc1ccc(-c2cnc3c(NC(C)=O)cc(-c4cccc(C(=O)NCCO)c4)cn23)cc1OC | 20.6µM | 20.6µM | -54.6 | n | n | n
COc1cc(N(C(=O)Cc2cccs2)C(C(=O)NC2CCCCC2)c2ccc(C)cc2)ccc1-n1cnnn1 (stereo not drawn) | 21µM | 13µM | n | n | n | n
COc1ccc(C2C(CN3CCOCC3)C(=O)N2c2ccccc2)cc1 (stereo not drawn) | n | u | n | n | n | n
CCN(CC)C(=O)COc1coc(CN2CCN(c3ccccc3)CC2)cc1=O | n | n | n | n | n | n
O=C(Nc1cccc(S(=O)(=O)N2CCCCC2)c1)c1cc(=O)[nH]c2ccccc12 | 23µM | 18µM | u | n | n | n
COC(=O)C1=C(C)N=c2s/c(=C/c3ccoc3)c(=O)n2C1c1ccccc1 (stereo not drawn) | 23µM | u | n | x | n | n
O=S(=O)(Nc1ccc(-c2cn3ccsc3n2)cc1)c1ccccc1 | x | x | x | 35.5µM | x | x
CC(=O)N1C2=CCCC3CCCCC23c2ccccc21 (stereo not drawn) | 20.6µM | 25.9µM | n | u | n | n
NS(=O)(=O)c1ccc(NS(=O)(=O)c2ccc(NC(=O)c3ccccc3[N+](=O)[O-])cc2)cc1 | x | x | x | n | x | x
O=C(COc1ccc(S(=O)(=O)N2CCOCC2)cc1Cl)NC1CC1 | n | n | n | u | n | n
CS(=O)(=O)N(CC(=O)N1CCN(c2cccc(Cl)c2)CC1)c1cccc(F)c1 | u | 16.4µM | n | n | n | n
SMILES | TDP1 cell CPT | DT40 TDP1 no CPT | IL1B secr inh | 12-LOX inh | HT1080 IDH1KD tx | HT1080-NT tox
O=C(Nc1ccccc1)C1=C[C@@H](c2coc3ccccc3c2=O)C[C@@H](OCc2ccc(CO)cc2)O1 | u | 14.6µM | n | n | n | n
Cc1nn(C)cc1-c1ccnc(NCCCN2CCCC(CO)C2)n1 (stereo not drawn) | x | x | x | n | x | x
Cc1cccc(OCc2nc(CC(=O)Nc3ccc(C)cc3C)cs2)c1 | 15µM | u | x | n | x | x
Cc1ccccc1C(=O)NC(NC(=O)c1ccccc1C)c1ccc(F)cc1 | x | x | x | n | x | x
Cc1c(C(=O)NNC(=O)c2ccccc2O)oc2ccc(Br)cc12 | 21µM | u | n | u | n | n
O=C(Nc1nc2cc3c(cc2s1)OCCCO3)c1cccc(Cl)c1Cl | x | x | x | n | x | x
CCOc1ncccc1C(=O)OCC(=O)NC1CCCCC1 | n | n | n | n | n | n
CCC(C)C(NC(=O)/C(=C\c1ccccc1)NC(=O)c1ccc(OC)cc1)C(=O)O (stereo not drawn) | n | n | n | n | n | n
COc1ccc(CN(Cc2ccccc2)C(C)=O)cc1COc1ccc(NC(C)=O)cc1 | u | 11.2µM | x | x | u | u
O=C(Nc1cccc(C(=O)N2CCCCC2)c1)c1ccc(Cl)cc1 | u | 21µM | n | n | n | n
CCCc1[nH]nc2c1C(CCC)C(C#N)=C(N)O2 (stereo not drawn) | n | n | n | n | n | n
CN(C)C(=O)c1ccc(-c2nccc(NCc3cccs3)n2)cc1 | n | n | x | u | x | x
Cc1ncsc1CCOC(=O)c1ccc(Cl)cc1 | n | n | n | n | n | n
CC(C)OCCCNC(=O)c1c2c(nc3ccccc13)C(=O)N(C1CCCCC1)C2 | n | n | x | n | x | x
C[S+](=O)([O-])N1CC2(CCCN2CC2CC2)Cc2ccccc21 (stereo not drawn) | x | x | x | n[6.33 µM] | x | x
CN(C)c1ccc(/C=C2\C(=O)Nc3ccccc32)cc1 | 16.4µM | 16.4µM | x | n | x | x
CC(C)Cn1cnc2nc(CSc3ccccc3NC(=O)c3ccccc3F)cc(=O)n21 | x | x | x | n | x | x
O=C(NC(c1ccccc1)c1ccsc1)C1CCN(Cc2ccc(Cl)c(Cl)c2)CC1 (stereo not drawn) | u | u | u | n | n | n
COc1ccc(NS(=O)(=O)c2ccc(C)c(C(=O)NCc3ccccc3CN3CCCC3)c2)cc1 | u | u | n | n | n | n
Cc1cc(Cl)ccc1OC(C)C(=O)Nc1ccc([N+](=O)[O-])cn1 (stereo not drawn) | u | u | -69 | n | n | n
COc1ccc2nc(C)c3c(c2c1)OC(C(C)(Cl)Br)C3 (stereo not drawn) | u | 18.4µM | n | u | n | n
COc1ccc(-c2noc(C3CCCN(C(=O)c4ccccc4C)C3)n2)cc1 (stereo not drawn) | 16µM | 12µM | u | n | n | n
COc1cc(OC)cc(C(=O)c2c(C)c(C#N)c3ccccn23)c1 | 2.31µM | 2.31µM | n | n | n | u
CC(C)/C=C/C(=O)N1CCC(N2CCC(C(=O)NCC3CCCO3)CC2)CC1 (stereo not drawn) | n | n | u | n | n | n
COc1ccc(OC)c(-c2cc(C(=O)N3CCc4ccccc4C3)no2)c1 | n | u | n | n | n | n
CC(=O)c1c(C)[nH]c(C(=O)CSc2nc3ccccc3n2C)c1C | 15µM | 9.2µM | n | n | n | n
CCOC(=O)OC(C)OC1=C(C(=O)Nc2ccccn2)N(C)S(=O)(=O)c2ccccc21 (stereo not drawn) | u | 2.11µM | x | x | x | x
COc1ccccc1Nc1nc(N)nc(CN2CC(C)CC(C)C2)n1 (stereo not drawn) | n | n | n | n | n | u

Bioassay records: PubChem, National Center for Advancing Translational Sciences (NCATS)
